# Assay results taken from PMC7862700, “An all-to-all approach to the identification of sequence-specific readers for epigenetic DNA modifications on cytosine”.
# Experiments:
# Assay in all cases: DAPPL (digital affinity profiling via proximity ligation, sequencing); 10 mM Tris-HCl pH 7.5, 50 mM NaCl, 1 mM DTT, 4% glycerol, room temperature, 30 min; GST-TFs on glutathione beads, 16-mer random dsDNA library, 0.1% formaldehyde crosslink after washing; high values mean tight binding
# FLI1 = target: T1, FLI1 (Homo sapiens, UniProt Q01543 1-452); conditions: protein: recombinant; tags: N-terminal GST; dsDNA, one strand shown
# T1 sequence: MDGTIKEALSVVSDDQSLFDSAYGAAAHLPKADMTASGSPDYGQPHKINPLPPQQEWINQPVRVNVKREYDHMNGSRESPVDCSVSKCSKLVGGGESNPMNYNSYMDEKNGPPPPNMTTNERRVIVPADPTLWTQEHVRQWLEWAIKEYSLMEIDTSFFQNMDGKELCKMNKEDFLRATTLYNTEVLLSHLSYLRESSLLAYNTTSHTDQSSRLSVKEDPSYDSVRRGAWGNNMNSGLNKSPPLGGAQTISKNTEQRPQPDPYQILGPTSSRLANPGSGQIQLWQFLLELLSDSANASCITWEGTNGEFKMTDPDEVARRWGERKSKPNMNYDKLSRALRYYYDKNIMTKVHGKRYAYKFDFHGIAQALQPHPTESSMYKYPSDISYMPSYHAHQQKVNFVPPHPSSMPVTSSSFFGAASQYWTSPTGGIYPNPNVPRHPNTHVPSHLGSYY
# Method in brief: (§1)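 Pools of DNA-barcoded human transcription factors, expressed in yeast as GST fusions on glutathione beads and combined with a tag-only sample, were incubated with 200 nmole of a 16-mer random double-stranded DNA library. Incubation took 30 min at room temperature in Tris/NaCl/DTT/glycerol buffer and was followed by washing, 0.1% formaldehyde crosslinking, proximity ligation (BsaI/T4 ligase, 1 h, 37 °C), PCR amplification and sequencing on an Illumina NextSeq500. Binding signal is the ratio of a hexamer's read frequency for a factor to its frequency for the tag-only sample.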
# ELK1 = target: T2, ELK1 (Homo sapiens, UniProt P19419 1-428); conditions: protein: recombinant; tags: N-terminal GST; dsDNA, one strand shown
# T2 sequence: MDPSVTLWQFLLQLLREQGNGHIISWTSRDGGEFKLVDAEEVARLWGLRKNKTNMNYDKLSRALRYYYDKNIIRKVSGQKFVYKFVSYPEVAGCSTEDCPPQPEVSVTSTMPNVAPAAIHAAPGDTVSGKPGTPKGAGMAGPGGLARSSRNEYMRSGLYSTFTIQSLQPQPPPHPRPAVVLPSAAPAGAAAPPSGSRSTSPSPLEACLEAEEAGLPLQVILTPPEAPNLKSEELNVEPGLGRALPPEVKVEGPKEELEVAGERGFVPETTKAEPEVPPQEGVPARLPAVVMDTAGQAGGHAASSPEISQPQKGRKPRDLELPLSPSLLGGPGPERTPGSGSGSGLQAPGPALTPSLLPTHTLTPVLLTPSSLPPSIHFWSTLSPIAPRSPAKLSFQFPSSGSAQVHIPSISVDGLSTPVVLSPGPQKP
# Method in brief: as §1
# GABPA = target: T3, GABPA (Homo sapiens, UniProt Q06546 1-454); conditions: protein: recombinant; tags: N-terminal GST; dsDNA, one strand shown
# T3 sequence: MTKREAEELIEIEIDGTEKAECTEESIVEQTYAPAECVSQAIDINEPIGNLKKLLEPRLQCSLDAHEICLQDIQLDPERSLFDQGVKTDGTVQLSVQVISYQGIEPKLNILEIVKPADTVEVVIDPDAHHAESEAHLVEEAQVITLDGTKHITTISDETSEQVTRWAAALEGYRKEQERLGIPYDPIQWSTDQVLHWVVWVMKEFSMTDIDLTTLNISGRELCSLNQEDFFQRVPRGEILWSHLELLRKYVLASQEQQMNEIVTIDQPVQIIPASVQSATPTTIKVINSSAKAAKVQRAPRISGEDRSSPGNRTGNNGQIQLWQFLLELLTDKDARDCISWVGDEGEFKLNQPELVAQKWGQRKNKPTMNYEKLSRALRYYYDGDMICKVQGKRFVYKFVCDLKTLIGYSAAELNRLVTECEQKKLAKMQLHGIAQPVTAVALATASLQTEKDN
# Method in brief: as §1
# ERG = target: T4, ERG (Homo sapiens, UniProt P11308 1-479); conditions: protein: recombinant; tags: N-terminal GST; dsDNA, one strand shown
# T4 sequence: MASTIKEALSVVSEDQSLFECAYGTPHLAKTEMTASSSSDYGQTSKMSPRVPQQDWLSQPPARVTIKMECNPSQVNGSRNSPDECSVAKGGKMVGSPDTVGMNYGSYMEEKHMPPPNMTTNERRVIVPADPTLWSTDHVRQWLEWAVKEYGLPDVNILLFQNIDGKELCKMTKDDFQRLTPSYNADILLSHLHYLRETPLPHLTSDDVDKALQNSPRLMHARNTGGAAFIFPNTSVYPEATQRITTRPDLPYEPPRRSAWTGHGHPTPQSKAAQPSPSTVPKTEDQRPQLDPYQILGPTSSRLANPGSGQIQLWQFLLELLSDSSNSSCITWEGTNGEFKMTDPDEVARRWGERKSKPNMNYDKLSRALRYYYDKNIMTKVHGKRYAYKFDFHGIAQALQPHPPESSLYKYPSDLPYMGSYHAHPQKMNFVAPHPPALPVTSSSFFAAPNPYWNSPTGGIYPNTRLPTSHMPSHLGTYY
# Method in brief: as §1
# ELF1 = ELF1 (Homo sapiens, UniProt P32519 1-619); conditions: protein: recombinant; tags: N-terminal GST; dsDNA, one strand shown
# ELF1, sequence (P32519 whole entry): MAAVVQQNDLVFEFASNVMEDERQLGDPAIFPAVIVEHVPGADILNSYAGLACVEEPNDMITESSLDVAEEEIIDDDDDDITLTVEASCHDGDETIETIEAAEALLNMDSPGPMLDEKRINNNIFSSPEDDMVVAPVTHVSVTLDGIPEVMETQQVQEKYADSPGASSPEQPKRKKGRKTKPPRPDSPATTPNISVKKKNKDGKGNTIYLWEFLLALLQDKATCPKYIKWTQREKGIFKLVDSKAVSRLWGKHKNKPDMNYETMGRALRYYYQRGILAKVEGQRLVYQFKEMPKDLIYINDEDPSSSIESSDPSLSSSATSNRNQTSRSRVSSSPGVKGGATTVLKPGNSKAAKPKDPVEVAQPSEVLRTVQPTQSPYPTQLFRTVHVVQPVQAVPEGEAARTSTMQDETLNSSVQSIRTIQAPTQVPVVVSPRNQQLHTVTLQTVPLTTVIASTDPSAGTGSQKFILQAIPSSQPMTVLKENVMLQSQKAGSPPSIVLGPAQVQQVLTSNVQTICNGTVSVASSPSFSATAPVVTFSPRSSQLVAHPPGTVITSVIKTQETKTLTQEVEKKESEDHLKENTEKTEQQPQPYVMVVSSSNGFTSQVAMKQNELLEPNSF
# Method in brief: as §1
# EHF = target: T5, EHF (Homo sapiens, UniProt Q9NZC4 1-300); conditions: protein: recombinant; tags: N-terminal GST; dsDNA, one strand shown
# T5 sequence: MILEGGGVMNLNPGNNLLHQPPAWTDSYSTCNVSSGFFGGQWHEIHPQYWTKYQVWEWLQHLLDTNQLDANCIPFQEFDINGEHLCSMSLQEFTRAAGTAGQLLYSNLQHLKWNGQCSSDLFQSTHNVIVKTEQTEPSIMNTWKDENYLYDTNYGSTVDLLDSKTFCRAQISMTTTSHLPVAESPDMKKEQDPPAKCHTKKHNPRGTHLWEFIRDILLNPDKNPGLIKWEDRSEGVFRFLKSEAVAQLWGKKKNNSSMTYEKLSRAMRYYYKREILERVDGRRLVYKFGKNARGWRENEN
# Method in brief: as §1
# SPI1 = SPI1 (Homo sapiens, UniProt P17947 1-270); conditions: protein: recombinant; tags: N-terminal GST; dsDNA, one strand shown
# Method in brief: as §1
# SPIB = SPIB (Homo sapiens, UniProt Q01892 1-262); conditions: protein: recombinant; tags: N-terminal GST; dsDNA, one strand shown
# SPIB, sequence (Q01892 whole entry): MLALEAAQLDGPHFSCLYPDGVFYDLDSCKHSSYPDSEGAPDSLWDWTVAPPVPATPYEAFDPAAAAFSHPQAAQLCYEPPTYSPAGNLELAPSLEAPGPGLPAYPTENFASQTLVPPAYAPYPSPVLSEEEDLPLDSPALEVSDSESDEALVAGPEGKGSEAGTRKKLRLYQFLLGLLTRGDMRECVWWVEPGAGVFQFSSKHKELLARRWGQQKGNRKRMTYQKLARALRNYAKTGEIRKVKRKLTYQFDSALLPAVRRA
# Method in brief: as §1
# ELK3 = target: T6, ELK3 (Homo sapiens, UniProt P41970 1-407); conditions: protein: recombinant; tags: N-terminal GST; dsDNA, one strand shown
# T6 sequence: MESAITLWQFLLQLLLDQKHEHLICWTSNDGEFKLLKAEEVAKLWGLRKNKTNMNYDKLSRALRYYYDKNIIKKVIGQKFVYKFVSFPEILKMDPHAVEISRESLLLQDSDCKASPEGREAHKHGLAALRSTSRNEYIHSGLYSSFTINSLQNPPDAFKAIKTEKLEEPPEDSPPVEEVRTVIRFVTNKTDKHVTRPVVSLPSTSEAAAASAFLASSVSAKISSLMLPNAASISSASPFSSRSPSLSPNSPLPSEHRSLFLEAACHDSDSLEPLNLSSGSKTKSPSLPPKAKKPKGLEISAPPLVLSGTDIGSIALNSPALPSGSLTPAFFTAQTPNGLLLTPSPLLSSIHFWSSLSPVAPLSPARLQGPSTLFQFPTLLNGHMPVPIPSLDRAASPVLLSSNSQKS
# Method in brief: as §1
# FEV = target: T7, FEV (Homo sapiens, UniProt Q99581 1-238); conditions: protein: recombinant; tags: N-terminal GST; dsDNA, one strand shown
# T7 sequence: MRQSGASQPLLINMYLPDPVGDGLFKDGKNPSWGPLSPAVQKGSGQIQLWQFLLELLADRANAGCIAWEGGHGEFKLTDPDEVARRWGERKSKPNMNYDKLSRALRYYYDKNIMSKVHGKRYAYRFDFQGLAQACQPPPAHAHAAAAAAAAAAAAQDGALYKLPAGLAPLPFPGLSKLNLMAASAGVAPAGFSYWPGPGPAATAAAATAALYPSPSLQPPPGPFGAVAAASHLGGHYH
# Method in brief: as §1
# ETV5 = ETV5 (Homo sapiens, UniProt P41161 1-510); conditions: protein: recombinant; tags: N-terminal GST; dsDNA, one strand shown
# ETV5, sequence (P41161 whole entry): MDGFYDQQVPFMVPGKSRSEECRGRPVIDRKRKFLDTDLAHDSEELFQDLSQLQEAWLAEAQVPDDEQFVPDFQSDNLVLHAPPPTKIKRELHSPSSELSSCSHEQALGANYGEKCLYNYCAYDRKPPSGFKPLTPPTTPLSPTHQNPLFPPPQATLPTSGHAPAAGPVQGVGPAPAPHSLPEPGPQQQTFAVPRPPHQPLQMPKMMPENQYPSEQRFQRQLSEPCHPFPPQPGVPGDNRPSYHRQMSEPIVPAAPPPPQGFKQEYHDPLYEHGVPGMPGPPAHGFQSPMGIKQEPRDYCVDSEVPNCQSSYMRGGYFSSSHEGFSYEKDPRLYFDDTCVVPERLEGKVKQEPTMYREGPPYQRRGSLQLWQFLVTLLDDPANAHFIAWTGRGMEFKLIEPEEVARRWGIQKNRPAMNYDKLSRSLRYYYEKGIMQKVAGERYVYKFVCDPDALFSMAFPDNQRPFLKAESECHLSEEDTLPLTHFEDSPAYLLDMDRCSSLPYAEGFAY
# Method in brief: as §1
# HSF1 = HSF1 (Homo sapiens, UniProt Q00613 1-529); conditions: protein: recombinant; tags: N-terminal GST; chain copies: 3; dsDNA, one strand shown
# HSF1, sequence (Q00613 whole entry): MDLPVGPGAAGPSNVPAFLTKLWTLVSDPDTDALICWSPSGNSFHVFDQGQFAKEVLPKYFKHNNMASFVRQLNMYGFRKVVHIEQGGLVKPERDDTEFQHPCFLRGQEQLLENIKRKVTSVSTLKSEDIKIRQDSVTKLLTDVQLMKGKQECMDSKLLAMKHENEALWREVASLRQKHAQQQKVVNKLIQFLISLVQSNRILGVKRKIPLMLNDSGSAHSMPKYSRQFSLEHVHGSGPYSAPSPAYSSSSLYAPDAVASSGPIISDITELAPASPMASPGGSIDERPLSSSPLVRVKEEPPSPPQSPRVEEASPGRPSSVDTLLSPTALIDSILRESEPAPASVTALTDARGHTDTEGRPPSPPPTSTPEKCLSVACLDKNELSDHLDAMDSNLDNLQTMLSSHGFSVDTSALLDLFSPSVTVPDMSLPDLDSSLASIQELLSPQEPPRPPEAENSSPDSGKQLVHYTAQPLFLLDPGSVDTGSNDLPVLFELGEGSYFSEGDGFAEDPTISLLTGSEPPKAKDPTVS
# Method in brief: as §1
# SPIC = target: T8, SPIC (Homo sapiens, UniProt Q8N5J4 1-248); conditions: protein: recombinant; tags: N-terminal GST; dsDNA, one strand shown
# T8 sequence: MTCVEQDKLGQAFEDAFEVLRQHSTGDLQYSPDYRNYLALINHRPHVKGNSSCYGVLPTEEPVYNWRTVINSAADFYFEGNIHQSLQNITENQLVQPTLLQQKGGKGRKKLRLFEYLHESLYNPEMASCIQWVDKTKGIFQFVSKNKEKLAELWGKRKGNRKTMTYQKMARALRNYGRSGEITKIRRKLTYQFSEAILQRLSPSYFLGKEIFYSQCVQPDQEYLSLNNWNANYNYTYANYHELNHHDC
# Method in brief: as §1
# ELF4 = ELF4 (Homo sapiens, UniProt Q99607 1-663); conditions: protein: recombinant; tags: N-terminal GST; dsDNA, one strand shown
# ELF4, sequence (Q99607 whole entry): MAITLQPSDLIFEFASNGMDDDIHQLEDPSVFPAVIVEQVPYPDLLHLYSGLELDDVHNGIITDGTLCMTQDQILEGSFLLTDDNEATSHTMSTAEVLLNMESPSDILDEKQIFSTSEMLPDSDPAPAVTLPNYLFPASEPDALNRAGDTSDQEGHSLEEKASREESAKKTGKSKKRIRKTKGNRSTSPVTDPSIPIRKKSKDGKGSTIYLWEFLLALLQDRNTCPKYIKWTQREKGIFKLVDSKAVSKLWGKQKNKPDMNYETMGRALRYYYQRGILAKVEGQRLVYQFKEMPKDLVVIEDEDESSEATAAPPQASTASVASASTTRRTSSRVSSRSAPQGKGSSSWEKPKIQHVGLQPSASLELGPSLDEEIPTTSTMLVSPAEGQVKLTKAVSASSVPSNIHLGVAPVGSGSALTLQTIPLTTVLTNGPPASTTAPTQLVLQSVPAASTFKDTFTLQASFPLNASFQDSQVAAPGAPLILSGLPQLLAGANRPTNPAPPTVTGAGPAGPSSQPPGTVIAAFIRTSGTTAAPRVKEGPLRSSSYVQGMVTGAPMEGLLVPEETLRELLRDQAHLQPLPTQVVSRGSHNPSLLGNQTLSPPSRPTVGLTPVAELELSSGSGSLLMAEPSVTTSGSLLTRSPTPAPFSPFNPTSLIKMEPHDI
# Method in brief: as §1
# ELK4 = target: T9, ELK4 (Homo sapiens, UniProt P28324-2 1-405); conditions: protein: recombinant; tags: N-terminal GST; dsDNA, one strand shown
# T9 sequence: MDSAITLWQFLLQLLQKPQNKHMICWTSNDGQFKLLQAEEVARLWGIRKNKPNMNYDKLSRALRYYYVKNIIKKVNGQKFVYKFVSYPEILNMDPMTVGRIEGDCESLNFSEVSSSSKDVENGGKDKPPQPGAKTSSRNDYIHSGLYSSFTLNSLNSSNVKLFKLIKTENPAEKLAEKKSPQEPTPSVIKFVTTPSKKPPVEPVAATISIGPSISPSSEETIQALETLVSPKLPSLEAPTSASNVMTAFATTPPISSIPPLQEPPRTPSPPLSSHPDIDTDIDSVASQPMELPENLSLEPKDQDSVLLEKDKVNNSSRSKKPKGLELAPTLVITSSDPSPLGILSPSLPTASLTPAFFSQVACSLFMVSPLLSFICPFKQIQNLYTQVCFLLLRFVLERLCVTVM
# Method in brief: as §1
# ETV2 = target: T10, ETV2 (Homo sapiens, UniProt O00321 1-342); conditions: protein: recombinant; tags: N-terminal GST; dsDNA, one strand shown
# T10 sequence: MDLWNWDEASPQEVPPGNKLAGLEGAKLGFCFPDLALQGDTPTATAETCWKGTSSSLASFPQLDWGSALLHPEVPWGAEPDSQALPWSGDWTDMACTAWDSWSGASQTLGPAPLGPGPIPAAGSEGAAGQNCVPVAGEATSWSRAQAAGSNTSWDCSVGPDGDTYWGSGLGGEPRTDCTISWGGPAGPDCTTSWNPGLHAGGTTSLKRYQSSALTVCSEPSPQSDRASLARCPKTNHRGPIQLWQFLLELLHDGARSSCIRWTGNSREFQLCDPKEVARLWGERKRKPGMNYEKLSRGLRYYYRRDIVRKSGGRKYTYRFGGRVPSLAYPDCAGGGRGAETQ
# Method in brief: as §1
# ELF3 = target: T11, ELF3 (Homo sapiens, UniProt P78545 1-371); conditions: protein: recombinant; tags: N-terminal GST; dsDNA, one strand shown
# T11 sequence: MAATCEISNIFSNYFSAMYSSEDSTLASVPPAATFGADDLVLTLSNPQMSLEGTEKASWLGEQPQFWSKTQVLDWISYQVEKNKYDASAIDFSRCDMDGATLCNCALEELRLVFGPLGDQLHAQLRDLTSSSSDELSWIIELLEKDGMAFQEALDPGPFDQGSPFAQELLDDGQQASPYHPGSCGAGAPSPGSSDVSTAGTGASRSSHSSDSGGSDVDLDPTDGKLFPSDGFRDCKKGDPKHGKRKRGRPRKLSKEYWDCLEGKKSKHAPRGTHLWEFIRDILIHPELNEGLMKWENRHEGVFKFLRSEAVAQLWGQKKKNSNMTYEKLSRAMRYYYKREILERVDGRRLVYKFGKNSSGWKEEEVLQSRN
# Method in brief: as §1
# CRX = CRX (Homo sapiens, UniProt O43186 1-299); conditions: protein: recombinant; tags: N-terminal GST; dsDNA, one strand shown
# CRX, sequence (O43186 whole entry): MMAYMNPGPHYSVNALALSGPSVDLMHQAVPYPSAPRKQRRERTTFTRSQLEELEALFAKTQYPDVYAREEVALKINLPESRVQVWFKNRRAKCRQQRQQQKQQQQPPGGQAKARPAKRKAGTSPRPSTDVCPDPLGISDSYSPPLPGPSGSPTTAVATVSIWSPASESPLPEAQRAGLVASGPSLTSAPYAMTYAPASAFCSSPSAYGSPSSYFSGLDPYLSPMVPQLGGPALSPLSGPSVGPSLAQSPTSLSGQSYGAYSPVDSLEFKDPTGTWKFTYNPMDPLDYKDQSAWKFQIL
# Method in brief: as §1
# ETV1 = ETV1 (Homo sapiens, UniProt P50549 1-477); conditions: protein: recombinant; tags: N-terminal GST; dsDNA, one strand shown
# ETV1, sequence (P50549 whole entry): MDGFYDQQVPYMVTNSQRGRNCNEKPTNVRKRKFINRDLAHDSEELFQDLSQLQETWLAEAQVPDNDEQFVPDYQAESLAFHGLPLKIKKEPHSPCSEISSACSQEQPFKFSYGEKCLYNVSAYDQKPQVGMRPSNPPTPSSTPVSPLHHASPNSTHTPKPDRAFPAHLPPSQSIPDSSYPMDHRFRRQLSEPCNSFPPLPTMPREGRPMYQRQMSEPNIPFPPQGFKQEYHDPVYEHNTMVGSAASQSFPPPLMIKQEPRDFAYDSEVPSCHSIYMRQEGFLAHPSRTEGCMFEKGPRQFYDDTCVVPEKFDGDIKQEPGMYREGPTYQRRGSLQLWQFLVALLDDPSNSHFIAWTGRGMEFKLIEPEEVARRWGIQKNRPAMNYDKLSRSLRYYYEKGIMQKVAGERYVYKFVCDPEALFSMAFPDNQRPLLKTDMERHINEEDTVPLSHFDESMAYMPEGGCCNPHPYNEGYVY
# Method in brief: as §1
sequence,measurement,setting,value
ATCATG,binding signal,FLI1,"1.21 fold enrichment (6-mer frequency, TF over GST control)"
same,binding signal,ELK1,"1.15 fold enrichment (6-mer frequency, TF over GST control)"
same,binding signal,GABPA,"1.22 fold enrichment (6-mer frequency, TF over GST control)"
same,binding signal,ERG,"1.1 fold enrichment (6-mer frequency, TF over GST control)"
same,binding signal,ELF1,"1.17 fold enrichment (6-mer frequency, TF over GST control)"
same,binding signal,EHF,"1.19 fold enrichment (6-mer frequency, TF over GST control)"
same,binding signal,SPI1,"1.06 fold enrichment (6-mer frequency, TF over GST control)"
same,binding signal,SPIB,"1.14 fold enrichment (6-mer frequency, TF over GST control)"
same,binding signal,ELK3,"1.15 fold enrichment (6-mer frequency, TF over GST control)"
same,binding signal,FEV,"1.13 fold enrichment (6-mer frequency, TF over GST control)"
same,binding signal,ETV5,"1.09 fold enrichment (6-mer frequency, TF over GST control)"
same,binding signal,HSF1,"1.09 fold enrichment (6-mer frequency, TF over GST control)"
same,binding signal,SPIC,"1.09 fold enrichment (6-mer frequency, TF over GST control)"
same,binding signal,ELF4,"1.09 fold enrichment (6-mer frequency, TF over GST control)"
same,binding signal,ELK4,"1.14 fold enrichment (6-mer frequency, TF over GST control)"
same,binding signal,ETV2,"1.18 fold enrichment (6-mer frequency, TF over GST control)"
same,binding signal,ELF3,"1.25 fold enrichment (6-mer frequency, TF over GST control)"
same,binding signal,CRX,"1.21 fold enrichment (6-mer frequency, TF over GST control)"
same,binding signal,ETV1,"1.19 fold enrichment (6-mer frequency, TF over GST control)"
